KLK7 zymogen act – proKLK7 zymogen activators, primary screen, biochemical, fluorescence intensity; purified proKLK7, EDANS-DABCYL substrate fluorescence; 100% is mature enzyme control, 0% vehicle; activation, % at 7 µM; 370,000 compounds, 0.9% hits; AID 652039, 2013;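 active means activation above the mean of all tested compounds plus 3 SD, computed per campaign excluding outliers beyond control limits, cut at about 13% in these data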
Rev-erbA mod – modulators of Rev-erb alpha DNA binding, primary screen, biochemical, FITC-DNA, fluorescence polarization, uHTS | Nuclear receptor subfamily 1 group D member 1 (Homo sapiens), P20393 | Rev-erbα–FITC-DNA binding, 90 min | activity, % at 10 µM | 370,000 compounds, 0.79% hits;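 active means activity above about 14%, limit read from the data; passing the limit was not always enough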
Target sequence (P20393 whole entry, looked up): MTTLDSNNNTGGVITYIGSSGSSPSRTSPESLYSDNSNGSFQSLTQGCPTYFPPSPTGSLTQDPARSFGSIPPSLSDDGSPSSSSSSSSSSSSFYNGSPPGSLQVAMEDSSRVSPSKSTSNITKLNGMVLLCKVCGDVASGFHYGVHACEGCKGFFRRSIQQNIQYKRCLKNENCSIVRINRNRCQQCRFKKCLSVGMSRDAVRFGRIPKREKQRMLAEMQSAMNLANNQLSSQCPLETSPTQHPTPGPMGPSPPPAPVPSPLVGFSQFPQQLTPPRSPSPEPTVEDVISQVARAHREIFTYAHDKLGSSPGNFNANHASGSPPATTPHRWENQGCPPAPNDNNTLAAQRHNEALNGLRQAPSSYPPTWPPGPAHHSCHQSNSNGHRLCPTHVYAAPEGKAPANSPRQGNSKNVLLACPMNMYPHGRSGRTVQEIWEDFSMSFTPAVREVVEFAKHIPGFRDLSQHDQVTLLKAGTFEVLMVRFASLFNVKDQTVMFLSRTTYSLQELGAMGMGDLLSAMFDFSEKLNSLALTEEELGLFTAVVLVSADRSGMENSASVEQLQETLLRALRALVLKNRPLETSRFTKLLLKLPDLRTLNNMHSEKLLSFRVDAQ
GASC-1 inh – inhibitors of GASC-1 histone demethylase, primary screen, biochemical, fluorescence, DELFIA europium. Lysine-specific demethylase 4C (Homo sapiens), Q9H3R0. GST-JMJD2C(1-420) H3K9me3 demethylation. inhibition, % at 2.35 µM. 330,000 compounds, 0.069% hits;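 active means more than half of a compound's replicate wells show inhibition beyond 50%, single wells judged on their own value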;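 further: signal counts dimethyl H3K9 product captured on neutravidin plate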
PP1 counter – PP1-alpha phosphatase inhibitors, primary screen, counter-screen for PP5 inhibitor project, biochemical, fluorescence, OMFP substrate, single point; 320,000 compounds, 0.9% hits; purified PP1alpha; inhibition, % at 6.7 µM; Serine/threonine-protein phosphatase PP1-alpha catalytic subunit (Homo sapiens), P62136;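 active means inhibition above the mean inhibition of all tested compounds plus 3 SD, computed separately for each screening campaign, cut at about 15% in these data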
PP5 primary – PP5 phosphatase inhibitors, primary screen, biochemical, fluorescence; 320,000 compounds, 0.18% hits; AID 1987, 2009; purified PP5c, OMFP substrate fluorescence; inhibition, % at 6.7 µM;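 active means inhibition above the campaign's mean inhibition across all tested compounds plus 3 SD, cut at about 9.5% in these data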
PG9 binder – binders of HIV-1 gp120 antibody PG9, primary screen, biochemical, TR-FRET; HIV-1 gp120 / PG9 antibody interaction; TR-FRET gp120-PG9 antibody binding; inhibition, % at 6.7 µM; 360,000 compounds, 0.43% hits; AID 624416, 2012; in the data active means inhibition above about 8.5%
KLK7 act conf – proKLK7 zymogen activators, confirmation, biochemical, fluorescence intensity, triplicate | AID 686949, 2013 | 3,200 compounds, 68% hits | purified proKLK7, EDANS-DABCYL substrate fluorescence; scaled: vehicle 0, mature enzyme 100 | activation, % at 7 µM | shares compounds with KLK7 zymogen act;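 active means activation, as change over the incubation, above the mean of all tested compounds plus 3 SD, cut at about 13% in these data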
EDANS-DABCYL int – EDANS-DABCYL substrate optical interference, artefact control for kallikrein-7 zymogen activator project, biochemical, fluorescence intensity, high throughput. shares compounds with KLK7 zymogen act. AID 686952, 2013. 3,200 compounds, 80% hits. no enzyme, 4 h; solvent 0%, active enzyme control 100%. activation, % at 7 µM;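 active means activation above the all-compound mean plus 3 SD, ignoring values outside control-based bounds, cut at about 4.8% in these data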;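 further: value is the 4 h activation minus the activation read at time zero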
Each line names hits and unclear results; the compound was inactive in the other large screens (follow-up assays come after a bar, where shown). An excerpt weighted towards active compounds, which were near 2.8% of everything screened.

COc1ccc([C@H]2OC(=O)C[C@H]2C(=O)N2CCN(c3ccccc3C(F)(F)F)CC2)cc1OC	none (no result: GASC-1 inh, PP1 counter, PP5 primary, PG9 binder)
O=C1NC(c2ccccc2)(c2ccccc2)C(=O)N1COP(=O)(O)O	none (no result: KLK7 zymogen act, GASC-1 inh, PP1 counter, PP5 primary, PG9 binder)
O=C1NC(c2cccc(OCc3ccccc3)c2)Nc2ccccc21 (centres undefined)	KLK7 zymogen act 14.5 (no result: GASC-1 inh, PP1 counter, PP5 primary) | KLK7 act conf inactive | EDANS-DABCYL int inactive
CC[C@@H]1CN(C)[C@H]2Cc3c([nH]c4ccccc34)C(=O)C[C@@H]1[C@@H]2C(=O)OC	KLK7 zymogen act 17 | KLK7 act conf inactive | EDANS-DABCYL int 5.2
O=C(OCc1cn(Cc2ccc(F)c(F)c2)nn1)N1CCCC1	none (no result: GASC-1 inh, PP1 counter, PP5 primary, PG9 binder)
C=NC(C(=O)N[C@H]1C(=O)N2C1SC(C)(C)C2C(=O)O)c1ccccc1 (some centres undefined)	none (no result: KLK7 zymogen act, GASC-1 inh, PP1 counter, PP5 primary, PG9 binder)
Cc1cccn2c(=O)c3cc(C(N)=S)c(=N)n(CCCOC(C)C)c3nc12	KLK7 zymogen act 46 | KLK7 act conf inactive | EDANS-DABCYL int 5.7
COc1ccc(C(C(=O)N(C)C2CCCC2)N(Cc2ccc(F)cc2)C(=O)c2ncn[nH]2)cc1OC (centres undefined)	none (no result: GASC-1 inh, PP1 counter, PP5 primary, PG9 binder)
Cn1c(=O)c(C(=O)COC(=O)c2cc(C(F)(F)F)nc3ccccc23)c(N)n(Cc2ccccc2)c1=O	none
COc1ccc(-n2c(CSc3ccc(Cl)cc3)n[nH]c2=S)cc1	none (no result: GASC-1 inh, PP1 counter, PP5 primary)
CCOC(=O)C1CCN(c2cc3c(cc2NC(=O)c2cc(OC)ccc2Br)n(C)c(=O)n3C)CC1	KLK7 zymogen act 19 | KLK7 act conf 25 | EDANS-DABCYL int 31
O=C(/C=C\c1ccccc1)Nc1nccs1	KLK7 zymogen act 17 | KLK7 act conf inactive | EDANS-DABCYL int inactive
O=C(c1ccco1)N1CCN(C(=O)c2cc3c(s2)-c2ccccc2OC3)CC1	KLK7 zymogen act 23 | KLK7 act conf inactive | EDANS-DABCYL int inactive
Cc1ccc2nc(-c3ccc(NC(=O)Cc4cccs4)cc3)[nH]c2c1	KLK7 zymogen act 52 | KLK7 act conf inactive | EDANS-DABCYL int inactive
CC(C)CNC(=O)OCc1cn(Cc2ccccc2F)nn1	none (no result: GASC-1 inh, PP1 counter, PP5 primary, PG9 binder)
CC[C@]12c3[nH]c4cc(-c5ccco5)ccc4c3CCN1C(=O)[C@@H](CC(=O)NCc1ccco1)C[C@@H]2C(=O)N1CCN(C(=O)c2ccco2)CC1	KLK7 zymogen act 134 (no result: GASC-1 inh, PP1 counter, PP5 primary) | KLK7 act conf 95 | EDANS-DABCYL int 104
CCOC(=O)N1CCN(C(=O)Nc2cccc3ccccc23)CC1	none
COc1cccc(C(=O)Nc2ccccc2F)c1	none
CCCCC1=CC2=C(c3ccco3)C(=O)C(C)(OC(=O)c3ccc(OC)cc3)C(=O)C2=CN1C1CCCC1 (centres undefined)	none (no result: KLK7 zymogen act, Rev-erbA mod, PG9 binder)
COc1cc2c(cc1OC)CN(c1ccc(-c3ccccc3OC)nn1)CC2	none (no result: KLK7 zymogen act, Rev-erbA mod, PG9 binder)
CC(C)=CCc1cc(-c2oc3cc(O)cc(O)c3c(=O)c2O)ccc1O	none
CC(C)Cn1c(N)c(C(=O)COC(=O)c2nccnc2N)c(=O)n(C)c1=O	KLK7 zymogen act 13 | KLK7 act conf inactive | EDANS-DABCYL int inactive
COc1ccc(OC)c(/C=C/C(=O)N(C)CC(=O)Nc2ccc(C)cc2)c1	KLK7 zymogen act 27.2 | KLK7 act conf 64.5 | EDANS-DABCYL int 68.3
O=c1oc2cc(O)ccc2cc1-c1nc2ccccc2o1	KLK7 zymogen act 108 (no result: GASC-1 inh, PP1 counter, PP5 primary) | KLK7 act conf 61 | EDANS-DABCYL int 73
CNc1nc2sc3c(c2c(=O)n1C)CC(C)(C)SC3	KLK7 zymogen act 23 | KLK7 act conf inactive | EDANS-DABCYL int inactive
CCCCC[n+]1cccc2c3ccccc3ccc21	KLK7 zymogen act 26 | KLK7 act conf 16 | EDANS-DABCYL int 17
COc1cc(-c2cc(=O)c3ccc(O)cc3o2)cc(OC)c1OC	KLK7 zymogen act 15 (no result: GASC-1 inh, PP1 counter, PP5 primary) | KLK7 act conf inactive | EDANS-DABCYL int 8.7
COc1ccccc1[C@H]1C(c2ccc(F)cc2)=NN(c2ccccc2)[C@@H]1CO	none (no result: GASC-1 inh, PP1 counter, PP5 primary)
COc1cc2c(cc1NC(=O)c1cc(-c3cccnc3)nc3ccc(C)cc13)oc1ccccc12	none
O=c1[nH]c2ccc(S(=O)(=O)N3CCCCC3)cc2[nH]c1=O	none
COc1cc(Cn2cc([C@]34C[C@H]5C(=O)N(C)CC(=O)N5[C@H]3N(S(=O)(=O)c3ccccc3)c3ccccc34)c3ccccc32)cc(OC)c1	none (no result: KLK7 zymogen act, GASC-1 inh, PP1 counter, PP5 primary, PG9 binder)
COC(=O)c1ccc(Oc2c(C)oc3c(CN4CCN(C)CC4)c(O)ccc3c2=O)cc1	KLK7 zymogen act 65 | KLK7 act conf 79 | EDANS-DABCYL int 73
CC1(C)Cc2c(sc(NC(=O)c3ccc(S(=O)(=O)N4CCCC4)cc3)c2C#N)C(C)(C)N1	KLK7 zymogen act 38 | KLK7 act conf 141 | EDANS-DABCYL int 154
COc1ccc(-c2cc(-c3nnc(SCC(=O)Nc4cccc(Cl)c4C)n3N)[nH]n2)cc1	none (no result: GASC-1 inh, PP1 counter, PP5 primary, PG9 binder)
CC(=O)N1CCC2(CC1)CC(=O)c1cc(OCC(=O)NCc3ccco3)ccc1O2	KLK7 zymogen act 28 | KLK7 act conf 48 | EDANS-DABCYL int 49
CCOC(=O)NN1C(=O)c2ccccc2NC1c1ccc(N(C)C)cc1 (centres undefined)	none
Cc1cc2c(nc1C)CCCN2S(=O)(=O)c1c(C)noc1C	none (no result: GASC-1 inh, PP1 counter, PP5 primary)
Cc1c(/C(O)=C2\C(=O)C(=O)N(CCN(C)C)C2c2cccnc2)cnn1-c1ccccc1 (centres undefined)	none
O=C(NC1CCCCN(Cc2ccc(Cl)cc2)C1=O)c1ccc(Cl)cc1Cl (centres undefined)	none (no result: GASC-1 inh, PP1 counter, PP5 primary, PG9 binder)
CC(=O)c1sc(NC(=O)c2ccc(F)c(F)c2)nc1C	none
C[C@H]1C(c2ccc(F)cc2)=NN(c2ccccc2)[C@@H]1CO	KLK7 zymogen act 23 (no result: GASC-1 inh, PP1 counter, PP5 primary) | KLK7 act conf inactive | EDANS-DABCYL int inactive
CC1(C)Cc2c(sc(NC(=O)c3ccc(C(=O)c4ccccc4)cc3)c2C#N)C(C)(C)N1	KLK7 zymogen act 15 | KLK7 act conf inactive | EDANS-DABCYL int 15
c1cc2c3c(cccc3c1)C(N1CCOCC1)=N2	KLK7 zymogen act 44 | KLK7 act conf 47 | EDANS-DABCYL int 46

High-throughput results from PubChem.
